According to PubChem BioAssay (Tox21):
Inconclusive results are not listed. A call without a number means that no potency is given here. Calls of active or inactive are those of the source. Calls follow the shape of the dose curve; as a rule, active = well fitted inhibition curve with a large enough effect in the repeat runs; inconclusive = weak or mixed curves, or effect the other way; inactive = no such curve, though single readings can be large or run the other way.

Target: Androgen receptor (Homo sapiens) (UniProt P10275)
Assay: qHTS assay to identify small molecule antagonists of the androgen receptor (AR) signaling pathway using the MDA cell line (AID 743042; also: nearly all actives have a fitted effect of over 55% in size)
Conditions: MDA-kb2 AR-luc, MMTV luciferase, R1881 antagonist, 16 h; series mostly up to 70.3 µM
In short: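 MDA-kb2 breast carcinoma cells carrying MMTV-luciferase (AR/GR responsive) were co-treated with compounds and the agonist R1881 for 16 h at 37C. Inhibition read as ONE-Glo luminescence; CellTiter-Fluor fluorescence measured in parallel for cytotoxicity.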

Androgen receptor (Homo sapiens), sequence (P10275 whole entry, looked up): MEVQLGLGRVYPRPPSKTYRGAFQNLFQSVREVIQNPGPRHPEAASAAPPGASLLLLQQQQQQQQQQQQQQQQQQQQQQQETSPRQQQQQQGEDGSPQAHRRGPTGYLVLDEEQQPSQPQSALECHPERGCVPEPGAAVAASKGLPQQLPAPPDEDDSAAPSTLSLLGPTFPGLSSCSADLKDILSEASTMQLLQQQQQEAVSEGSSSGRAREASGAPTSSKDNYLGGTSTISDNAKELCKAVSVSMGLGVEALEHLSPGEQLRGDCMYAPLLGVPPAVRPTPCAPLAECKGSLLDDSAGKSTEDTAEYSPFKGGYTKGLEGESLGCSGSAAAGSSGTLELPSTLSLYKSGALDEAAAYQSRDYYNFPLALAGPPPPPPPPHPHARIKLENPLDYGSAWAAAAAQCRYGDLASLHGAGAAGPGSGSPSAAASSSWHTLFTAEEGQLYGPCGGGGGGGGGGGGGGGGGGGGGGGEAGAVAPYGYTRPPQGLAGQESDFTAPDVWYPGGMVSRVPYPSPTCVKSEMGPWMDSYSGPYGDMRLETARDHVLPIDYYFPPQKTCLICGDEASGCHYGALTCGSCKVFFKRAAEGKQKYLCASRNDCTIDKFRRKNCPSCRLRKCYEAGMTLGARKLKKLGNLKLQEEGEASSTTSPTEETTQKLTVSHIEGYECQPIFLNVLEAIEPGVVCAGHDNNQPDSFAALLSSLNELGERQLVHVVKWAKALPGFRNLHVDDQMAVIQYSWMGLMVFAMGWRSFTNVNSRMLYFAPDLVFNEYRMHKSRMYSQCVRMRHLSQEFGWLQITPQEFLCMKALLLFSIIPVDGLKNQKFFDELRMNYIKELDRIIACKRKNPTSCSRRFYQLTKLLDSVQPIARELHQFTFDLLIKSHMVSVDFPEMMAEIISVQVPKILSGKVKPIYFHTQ

| Compound | Potency |
| --- | --- |
| Nc1nc(N)c2nc(-c3ccccc3)c(N)nc2n1 | inactive |
| Cc1ccccc1Cl | inactive |
| Cc1nnc(NS(=O)(=O)c2ccc(N)cc2)s1 | inactive |
| Cc1ccc(C(C)C)cc1 | inactive |
| CCCCC(CC)COC(=O)c1ccc(C(=O)OCC(CC)CCCC)cc1 (stereo unspecified) | inactive |
| OCC(O)CS (stereo unspecified) | inactive |
